Experiment [1] in a line: NCI Yeast Anticancer Drug Screen. Data for the rad50 strain (AID 155).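 Also: 0% = growth of vehicle-only cultures of the same strain.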 As to conditions: S. cerevisiae rad50 strain growth inhibition; at 50.0 µM; stronger effect = higher value. A digest of the protocol:
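Growth of the mutant yeast was measured after compound exposure and referenced to vehicle-treated cultures.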

Experiment [2] can be described thus: NCI Yeast Anticancer Drug Screen. Data for the mec2-1 strain (AID 157). As to conditions: S. cerevisiae mec2-1 strain, at 50.0 µM, stronger effect = higher value. A digest of the protocol:
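Vehicle-treated cultures served as reference for growth inhibition of compound-exposed mec2-1 yeast.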

Experiment [3] in a line: NCI Yeast Anticancer Drug Screen. Data for the sgs1 mgt1 strain (AID 161).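 Also: 0% = growth of cultures given vehicle only.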 Particulars: S. cerevisiae sgs1 mgt1 strain, at 50.0 µM, stronger effect = higher value. The essentials: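 Genetically altered yeast, compound exposure, growth inhibition relative to vehicle.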
The nature of experiment [4]: NCI Yeast Anticancer Drug Screen. Data for the cln2 rad14 strain (AID 165).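 Also: 0% = growth equal to vehicle treated cultures.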 Particulars: S. cerevisiae cln2 rad14 strain, at 50.0 µM, stronger effect = higher value. The essentials: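 Each compound was tested on cln2 rad14 yeast. Inhibition of growth was calculated against vehicle-exposed controls.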
The nature of experiment [5]: NCI Yeast Anticancer Drug Screen. Data for the bub3 strain (AID 167). As to conditions: S. cerevisiae bub3 mutant strain, at 50.0 µM, stronger effect = higher value. A digest of the protocol:
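Whole-cell yeast assay. The mutant strain was incubated with compounds, and growth inhibition was determined by comparison with vehicle-treated cells.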

Experiment [6] in a line: NCI Yeast Anticancer Drug Screen. Data for the mlh1 rad18 strain (AID 175). As to conditions: S. cerevisiae mlh1 rad18 strain growth inhibition; at 50.0 µM; stronger effect = higher value. The essentials:
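Vehicle-treated cultures served as the reference for growth inhibition in a yeast strain carrying DNA damage repair alterations exposed to each compound.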

Molecules are shown by their SMILES. About 79,000 compounds went through this panel and 15% of them were active in at least one assay; those are over-represented in the sample as a whole. A number with no mark means an inactive call. Activity calls are given as the source filed them. Rule as the data show it: active = growth inhibition above about 70%; inactive = the rest.

For the compound `CCOc1c(/C=C\c2cc(/C=C/c3cccc(OC)c3OCC)c([N+](=O)[O-])cc2[N+](=O)[O-])cccc1OC`, the growth inhibition was 16.4% in experiment [1]; -13.7% in experiment [2]; 1.75% in experiment [3]; -36.6% in experiment [4]; -4.45% in experiment [5]; 9.55% in experiment [6].
Take `CC12C=CC(=O)C=C1CCC1C2C(O)CC2(C)/C(=C\CO)CCC12` (stereo not given): the growth inhibition in experiment [1] is -4.05%; in experiment [2], -1.75%; in experiment [3], 6.55%; in experiment [4] it was -15.8%; in experiment [5] it was 60.2%; in experiment [6], -3.35%.
For `CCOC(=O)c1cc2c(oc1=O)-c1cc(C)ccc1OC2C` (stereo not given), the growth inhibition was -9.45% in experiment [1]; -14.8% in experiment [2]; 8.75% in experiment [3]; -40.6% in experiment [4]; -38.4% in experiment [5]; 11.1% in experiment [6].
Consider `COC(=O)CC(c1ccc(OC)cc1)c1cc2c(cc1OC)OCO2` (stereo not given), for which the growth inhibition in experiment [1] is 3.45%; in experiment [2], 3.75%; in experiment [3], 2.75%; in experiment [4] it was 7.5%; in experiment [5], 18.3%; in experiment [6], 15.5%.
Regarding `COC(=O)C1(C)CCCC2(C)C3CCC(C(C)C)CC3CCC12` (stereo not given), the growth inhibition in experiment [1] is 24.9%; in experiment [2], -12.8%; in experiment [3], 20.1%; in experiment [4], -12.6%; in experiment [5], -5.9%; in experiment [6], 8.65%.
Consider `O=C1NCCCCCC1S(=O)c1ccccc1` (stereo not given), for which the growth inhibition is -7.8% in experiment [1]; -10.2% in experiment [2]; -8.5% in experiment [3]; 28.6% in experiment [4]; -11.8% in experiment [5]; -11.8% in experiment [6].
`CCCNCC(O)COc1ccc2c3c(c(=O)oc2c1)CCC3` (stereo not given): the growth inhibition is 1.15% in experiment [1]; 10.8% in experiment [2]; -23.9% in experiment [3]; -8.25% in experiment [4]; -29.8% in experiment [5]; -15.8% in experiment [6].
Take `Cc1c([N+](=O)[O-])cc(C(=O)O)cc1[N+](=O)[O-]`: the growth inhibition is 35.6% in experiment [1]; -0.15% in experiment [2]; 16.4% in experiment [3]; -7.4% in experiment [4]; 2.55% in experiment [5]; 27.9% in experiment [6].
As to `O=C(Nc1ccccc1C(=O)N/N=C/c1ccccc1O)c1ccccc1Cl`, the growth inhibition in experiment [1] is 73.3% (active); in experiment [2], 91% (active); in experiment [3] it was 91.4% (active); in experiment [4], 84.8% (active); in experiment [5] it was 68.3%; in experiment [6], 90.8% (active).
`ON(C=Nc1ccccc1)c1ccccc1`: the growth inhibition in experiment [1] was 17%; in experiment [2] it was 19.1%; in experiment [3], 6.35%; in experiment [4] it was -11.5%; in experiment [5] it was -3.25%; in experiment [6] it was 7.05%.
In the case of `CC(=S)N/C=C/c1c(C(=O)O)cc([N+](=O)[O-])cc1[N+](=O)[O-]`, the growth inhibition is -16.9% in experiment [1]; -27.7% in experiment [2]; 4.55% in experiment [3]; -12.8% in experiment [4]; -18.9% in experiment [5]; 4.7% in experiment [6].
For the compound `Nc1cc2c(cc1/C=C1\CCNC1=O)OCO2`, the growth inhibition in experiment [1] is -5.65%; in experiment [2] it was -12.1%; in experiment [3], -22.2%; in experiment [4], -6.6%; in experiment [5] it was -11.8%; in experiment [6], -4.85%.
For `CCOC(=O)CN1CC(C2=C(O)CN(CC(=O)OCC)C2=O)=CC1=O`, the growth inhibition is 0.75% in experiment [1]; 9.7% in experiment [2]; -12.6% in experiment [3]; 29.1% in experiment [4]; 9.55% in experiment [5]; -27% in experiment [6].
Take `COc1ccc2[nH]c3c4c(c5cc(C(C)(C)C)ccc5c3c2c1)C(=O)N(c1ccccc1)C4=O`: the growth inhibition in experiment [1] is -12.8%; in experiment [2] it was -13.3%; in experiment [3], 3.1%; in experiment [4] it was 16.7%; in experiment [5], -14.2%; in experiment [6] it was -8.7%.
As to `C=C1CCC2(C)CCC3(C)C(CCC4C5(C)CCC(OC(C)=O)C(C)(C)C5CCC43C)C2C1C` (stereo not given), the growth inhibition in experiment [1] is -4.05%; in experiment [2], -5.9%; in experiment [3], 4.6%; in experiment [4] it was 1.45%; in experiment [5] it was -5.15%; in experiment [6], 26.6%.
For the compound `COCCCn1c(-c2ccc(Cl)cc2)nn2c(=O)c3ccccc3nc2c1=O`, the growth inhibition in experiment [1] is 20%; in experiment [2], -1.75%; in experiment [3], 17.2%; in experiment [4], 10.2%; in experiment [5], 13.4%; in experiment [6] it was 7.45%.
For the compound `Cc1ccc(S(=O)(=O)OCC2C(COS(=O)(=O)c3ccc(C)cc3)C3C=CC2C32CC2)cc1` (stereo not given), the growth inhibition in experiment [1] was -5.5%; in experiment [2], -7.9%; in experiment [3], 27.9%; in experiment [4] it was 77.7% (active); in experiment [5], 91% (active); in experiment [6] it was 5.25%.
Consider `Cc1ccc(/C=N/NS(=O)(=O)c2ccc(/C=C3\NC(=O)NC3=O)cc2)cc1`, for which the growth inhibition in experiment [1] is -16.8%; in experiment [2], -6.1%; in experiment [3] it was -31.4%; in experiment [4], -6.55%; in experiment [5] it was -41.2%; in experiment [6] it was 1.75%.
For `O=C(O)/C=C\C(=O)Nc1ccccn1`, the growth inhibition in experiment [1] was -30.6%; in experiment [2] it was -43.8%; in experiment [3], -52.7%; in experiment [4] it was -2.65%; in experiment [5], -44.9%; in experiment [6], -21.4%.
With `CC(C)(c1ccsc1)c1sccc1C(=O)O`, the growth inhibition is -4.7% in experiment [1]; 2.95% in experiment [2]; 8.55% in experiment [3]; -19.4% in experiment [4]; -2.95% in experiment [5]; 16.2% in experiment [6].

The values above are taken from PubChem BioAssay (NCI).
